The supplement of paper PMC11732987, “Enantioselective OTUD7B fragment discovery through chemoproteomics screening and high-throughput optimisation” (Communications Chemistry, 2025)

Key:
Assay in all cases: log2 ratio of Biotin-Ahx-Ub-VS probe labelling (fragment/DMSO); higher = less target engagement (more negative = stronger competition), active = hit call of the paper (q ≤ 0.05, log2 ratio ≤ -1)
Conditions in all cases: compound concentration: 200 uM; treatment time: 3 h
ALG13 = target: T1, ALG13 (UniProt Q9NP73)
T1 sequence (whole entry): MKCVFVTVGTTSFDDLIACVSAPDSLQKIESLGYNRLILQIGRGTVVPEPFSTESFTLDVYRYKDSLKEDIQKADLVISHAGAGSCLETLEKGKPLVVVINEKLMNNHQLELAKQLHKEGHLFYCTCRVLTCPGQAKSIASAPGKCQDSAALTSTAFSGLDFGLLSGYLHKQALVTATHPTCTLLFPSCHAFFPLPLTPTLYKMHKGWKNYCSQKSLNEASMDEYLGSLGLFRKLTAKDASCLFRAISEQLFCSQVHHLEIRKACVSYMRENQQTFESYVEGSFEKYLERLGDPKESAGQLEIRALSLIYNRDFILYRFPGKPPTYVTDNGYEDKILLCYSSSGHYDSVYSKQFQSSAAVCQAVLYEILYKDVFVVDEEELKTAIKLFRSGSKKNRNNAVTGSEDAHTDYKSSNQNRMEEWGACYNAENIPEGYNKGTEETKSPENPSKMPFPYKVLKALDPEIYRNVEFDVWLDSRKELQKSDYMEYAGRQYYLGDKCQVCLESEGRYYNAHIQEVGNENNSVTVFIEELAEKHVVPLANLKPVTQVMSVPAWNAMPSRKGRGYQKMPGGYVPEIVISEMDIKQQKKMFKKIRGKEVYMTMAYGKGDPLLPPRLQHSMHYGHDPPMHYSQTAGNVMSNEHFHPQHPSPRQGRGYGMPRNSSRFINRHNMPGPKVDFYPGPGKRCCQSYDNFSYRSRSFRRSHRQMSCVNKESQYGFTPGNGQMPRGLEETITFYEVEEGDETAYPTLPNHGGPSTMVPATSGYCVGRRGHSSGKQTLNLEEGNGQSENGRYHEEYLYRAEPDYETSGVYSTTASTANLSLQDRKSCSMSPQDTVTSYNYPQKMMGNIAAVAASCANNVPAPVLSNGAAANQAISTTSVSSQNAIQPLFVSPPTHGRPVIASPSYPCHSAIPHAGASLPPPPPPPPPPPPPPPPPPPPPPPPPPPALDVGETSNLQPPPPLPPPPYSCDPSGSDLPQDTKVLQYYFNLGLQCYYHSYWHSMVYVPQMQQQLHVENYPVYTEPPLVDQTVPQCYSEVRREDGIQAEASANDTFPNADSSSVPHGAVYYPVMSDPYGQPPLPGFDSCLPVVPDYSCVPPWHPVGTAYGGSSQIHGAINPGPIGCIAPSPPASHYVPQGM
Outline: (§1)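 HEK293T lysate (495 µg per sample, in Tris/CHAPS/IGEPAL buffer with protease inhibitors) was exposed in triplicate for 3 h to fragment at 200 µM or to vehicle, then to Biotin-Ahx-Ub-VS at 0.5 µM final for 1 h. Labelled DUBs were enriched on NeutrAvidin, digested with LysC and trypsin, and analysed by diaPASEF LC-MS/MS. Spectronaut label-free quantities were normalised to the global median, and values are average log2 ratios of fragment over vehicle from an unpaired t-test. Only proteins with ≥2 unique peptides were used.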

ATXN3 = ATXN3 (UniProt P54252)
Chain of ATXN3 (P54252 whole entry): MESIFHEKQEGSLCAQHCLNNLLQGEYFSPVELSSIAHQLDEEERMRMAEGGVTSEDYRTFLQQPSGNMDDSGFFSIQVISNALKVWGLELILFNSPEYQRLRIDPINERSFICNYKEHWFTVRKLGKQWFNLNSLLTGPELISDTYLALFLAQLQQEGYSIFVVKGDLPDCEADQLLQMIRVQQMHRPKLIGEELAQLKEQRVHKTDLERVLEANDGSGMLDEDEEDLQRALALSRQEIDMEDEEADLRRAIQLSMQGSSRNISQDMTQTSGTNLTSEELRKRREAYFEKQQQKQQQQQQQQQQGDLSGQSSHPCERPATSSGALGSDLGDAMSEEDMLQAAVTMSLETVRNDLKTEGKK
Outline: as §1

BAP1 = target: T2, BAP1 (UniProt Q92560)
T2 sequence (whole entry): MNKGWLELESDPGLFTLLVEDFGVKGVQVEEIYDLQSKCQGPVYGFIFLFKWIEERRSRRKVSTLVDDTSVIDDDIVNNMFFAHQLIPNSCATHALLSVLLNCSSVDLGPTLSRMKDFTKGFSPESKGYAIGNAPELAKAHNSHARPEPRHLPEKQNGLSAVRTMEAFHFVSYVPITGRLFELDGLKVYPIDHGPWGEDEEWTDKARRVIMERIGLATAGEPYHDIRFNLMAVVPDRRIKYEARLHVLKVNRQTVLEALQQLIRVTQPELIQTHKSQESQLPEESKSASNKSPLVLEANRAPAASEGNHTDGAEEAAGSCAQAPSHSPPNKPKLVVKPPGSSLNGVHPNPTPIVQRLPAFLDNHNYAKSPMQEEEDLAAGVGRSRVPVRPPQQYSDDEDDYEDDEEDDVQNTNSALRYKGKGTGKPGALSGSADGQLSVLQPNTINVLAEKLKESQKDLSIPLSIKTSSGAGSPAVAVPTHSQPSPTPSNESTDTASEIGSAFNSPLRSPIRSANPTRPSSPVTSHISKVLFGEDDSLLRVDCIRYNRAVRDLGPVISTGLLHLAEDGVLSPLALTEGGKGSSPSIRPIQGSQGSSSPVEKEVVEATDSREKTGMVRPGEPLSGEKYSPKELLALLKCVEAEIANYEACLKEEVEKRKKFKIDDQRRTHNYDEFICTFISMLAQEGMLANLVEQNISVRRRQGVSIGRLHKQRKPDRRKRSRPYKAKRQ
Outline: as §1

EIF3F = EIF3F (UniProt O00303)
Chain of EIF3F (O00303 whole entry): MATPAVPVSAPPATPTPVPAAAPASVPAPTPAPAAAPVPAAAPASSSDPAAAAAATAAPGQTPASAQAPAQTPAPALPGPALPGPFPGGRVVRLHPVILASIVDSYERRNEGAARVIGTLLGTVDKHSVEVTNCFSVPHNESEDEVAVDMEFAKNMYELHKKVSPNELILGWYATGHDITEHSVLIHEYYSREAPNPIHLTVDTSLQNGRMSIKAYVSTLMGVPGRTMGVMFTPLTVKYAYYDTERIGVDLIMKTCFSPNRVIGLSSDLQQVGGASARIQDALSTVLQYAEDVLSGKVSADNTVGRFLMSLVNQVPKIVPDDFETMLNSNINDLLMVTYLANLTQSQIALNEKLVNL
Outline: as §1

EIF3H = EIF3H (UniProt O15372)
Chain of EIF3H (O15372 whole entry): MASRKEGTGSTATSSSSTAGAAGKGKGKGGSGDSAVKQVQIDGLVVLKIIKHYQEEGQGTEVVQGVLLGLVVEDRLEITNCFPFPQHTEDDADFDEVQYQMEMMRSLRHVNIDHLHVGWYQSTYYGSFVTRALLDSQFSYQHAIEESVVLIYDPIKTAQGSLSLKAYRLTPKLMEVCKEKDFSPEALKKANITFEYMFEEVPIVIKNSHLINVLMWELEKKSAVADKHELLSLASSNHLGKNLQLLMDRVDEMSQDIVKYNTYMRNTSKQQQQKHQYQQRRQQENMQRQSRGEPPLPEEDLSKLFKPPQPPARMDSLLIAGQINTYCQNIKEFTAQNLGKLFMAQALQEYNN
Outline: as §1

FAM105A = target: T3, FAM105A (UniProt Q9NUU6)
T3 sequence (whole entry): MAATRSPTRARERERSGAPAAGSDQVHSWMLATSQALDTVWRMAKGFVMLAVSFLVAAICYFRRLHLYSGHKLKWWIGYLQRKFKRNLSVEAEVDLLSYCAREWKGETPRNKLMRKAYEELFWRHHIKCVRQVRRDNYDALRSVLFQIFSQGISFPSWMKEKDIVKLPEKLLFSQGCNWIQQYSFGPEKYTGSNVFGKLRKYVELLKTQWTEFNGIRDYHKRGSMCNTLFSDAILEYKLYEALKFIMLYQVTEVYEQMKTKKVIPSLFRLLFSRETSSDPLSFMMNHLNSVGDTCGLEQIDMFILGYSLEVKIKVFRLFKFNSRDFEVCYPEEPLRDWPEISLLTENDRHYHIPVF
Outline: as §1

OTUB1 = OTUB1 (UniProt Q96FW1)
Chain of OTUB1 (Q96FW1 whole entry): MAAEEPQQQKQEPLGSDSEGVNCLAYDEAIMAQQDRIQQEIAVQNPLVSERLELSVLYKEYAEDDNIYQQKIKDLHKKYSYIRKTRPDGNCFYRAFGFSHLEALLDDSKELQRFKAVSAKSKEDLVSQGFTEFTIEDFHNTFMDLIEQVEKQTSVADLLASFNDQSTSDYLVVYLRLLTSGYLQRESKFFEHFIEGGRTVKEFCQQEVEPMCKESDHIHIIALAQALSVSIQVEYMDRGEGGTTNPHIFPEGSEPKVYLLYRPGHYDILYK
Outline: as §1

OTUD4 = target: T4, OTUD4 (UniProt Q01804)
T4 sequence (whole entry): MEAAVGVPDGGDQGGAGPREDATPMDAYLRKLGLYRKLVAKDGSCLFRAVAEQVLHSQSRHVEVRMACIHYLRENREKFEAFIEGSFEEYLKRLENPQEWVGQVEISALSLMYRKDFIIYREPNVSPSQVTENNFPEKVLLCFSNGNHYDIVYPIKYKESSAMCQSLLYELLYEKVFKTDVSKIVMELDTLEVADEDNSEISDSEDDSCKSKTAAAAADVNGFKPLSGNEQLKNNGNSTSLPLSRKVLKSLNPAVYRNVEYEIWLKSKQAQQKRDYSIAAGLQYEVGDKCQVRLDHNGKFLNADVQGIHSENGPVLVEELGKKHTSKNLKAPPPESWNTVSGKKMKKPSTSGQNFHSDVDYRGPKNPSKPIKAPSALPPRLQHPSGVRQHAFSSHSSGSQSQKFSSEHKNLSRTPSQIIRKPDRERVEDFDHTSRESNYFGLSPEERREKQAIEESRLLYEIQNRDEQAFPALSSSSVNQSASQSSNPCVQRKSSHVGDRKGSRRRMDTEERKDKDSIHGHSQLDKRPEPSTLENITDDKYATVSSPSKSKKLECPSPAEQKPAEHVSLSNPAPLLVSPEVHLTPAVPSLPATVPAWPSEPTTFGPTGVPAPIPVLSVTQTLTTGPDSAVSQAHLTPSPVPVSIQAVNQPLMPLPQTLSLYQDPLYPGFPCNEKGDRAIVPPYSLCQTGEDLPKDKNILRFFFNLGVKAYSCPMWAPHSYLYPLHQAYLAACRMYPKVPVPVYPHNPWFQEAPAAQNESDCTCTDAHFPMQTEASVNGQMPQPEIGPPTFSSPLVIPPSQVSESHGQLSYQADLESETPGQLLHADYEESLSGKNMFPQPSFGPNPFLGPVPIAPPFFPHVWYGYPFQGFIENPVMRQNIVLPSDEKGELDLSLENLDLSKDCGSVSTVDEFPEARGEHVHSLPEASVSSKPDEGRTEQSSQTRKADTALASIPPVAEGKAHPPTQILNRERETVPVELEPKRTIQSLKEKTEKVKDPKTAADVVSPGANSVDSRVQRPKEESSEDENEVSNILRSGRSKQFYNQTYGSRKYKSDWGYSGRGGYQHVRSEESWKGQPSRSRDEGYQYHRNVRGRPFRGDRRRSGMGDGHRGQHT
Outline: as §1

OTUD5 = target: T5, OTUD5 (UniProt Q96G74)
T5 sequence (whole entry): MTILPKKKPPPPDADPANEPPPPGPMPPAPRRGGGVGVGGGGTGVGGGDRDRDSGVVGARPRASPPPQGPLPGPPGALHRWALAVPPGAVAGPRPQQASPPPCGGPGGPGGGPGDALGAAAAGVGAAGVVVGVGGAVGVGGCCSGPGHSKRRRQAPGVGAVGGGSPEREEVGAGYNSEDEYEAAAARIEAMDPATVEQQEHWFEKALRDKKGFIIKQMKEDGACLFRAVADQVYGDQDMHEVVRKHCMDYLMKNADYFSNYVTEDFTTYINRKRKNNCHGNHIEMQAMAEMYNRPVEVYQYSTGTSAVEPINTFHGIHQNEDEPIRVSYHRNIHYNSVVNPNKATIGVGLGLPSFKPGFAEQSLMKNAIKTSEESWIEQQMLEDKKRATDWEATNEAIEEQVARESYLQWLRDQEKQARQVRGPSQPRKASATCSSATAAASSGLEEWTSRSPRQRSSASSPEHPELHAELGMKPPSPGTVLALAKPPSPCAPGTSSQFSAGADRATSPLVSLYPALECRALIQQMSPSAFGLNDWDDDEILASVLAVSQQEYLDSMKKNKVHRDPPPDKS
Outline: as §1

Measured: log2 ratio of Biotin-Ahx-Ub-VS probe labelling

Cl.O=C(CCl)NC1(c2ncccn2)CCC1
inactive: ALG13 0.0863 | ATXN3 0.0333 | BAP1 -0.171 | EIF3F -0.137 | EIF3H 0.137 | FAM105A -0.242 | OTUB1 -0.293 | OTUD4 -0.17 | OTUD5 0.0342
